Dicer inh = human Dicer pre-microRNA cleavage inhibition; Q9UPY3; cat-ELCCA pre-miR-21 Dicer processing, chemiluminescence; stronger effect = higher value; z-score at 25 µM; hit rate 6% among 47,000; in the data active = z-score above about 3, passing the limit was not always enough;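 note: plate controls were vehicle for no effect and no enzyme for full effect; higher signal means more uncleaved substrate so more Dicer inhibition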
Starred values were filed as active, the others as inactive. This excerpt belongs to a sample that is enriched for hits.

Results for CCOC(=O)c1cnc(C(F)(F)F)nc1NNC(=O)c1ccc(Cl)cc1 ?
Dicer inh: 3.2*

Results for C/C(=N\N=C1/NC(=O)C(CC(=O)O)S1)c1ccc(CC(C)C)cc1 (configuration not stated) ?
Dicer inh: -0.14

How did c1ccc(-c2nn3c(-c4ccccc4)nnc3s2)cc1 do in these assays?
Dicer inh: -0.02

What do the screens show for `CC1(C)SC(c2ccc(F)cc2)N[C@H]1C(=O)O` (some centres not stated)?
Dicer inh: -1.08

Results for CN(C)/C=C/C(=O)c1ccc(Br)s1 ?
Dicer inh: -0.94

What do the screens show for `CCCCOc1ccc(S(=O)(=O)NCc2ccco2)cc1`?
Dicer inh: -0.66

How did Cc1cccc(C)c1OCCCc1c(C)n[nH]c1C do in these assays?
Dicer inh: -0.53

How did O=C1OC(/C=C/c2ccccc2)=NC/1=C/c1ccc(Cl)cc1 do in these assays?
Dicer inh: 2.09

What do the screens show for `CC(=O)Nc1c2ccccc2n2c(C)nc3ccc(Cl)cc3c12`?
Dicer inh: 1.44

How did CC12c3ccccc3C(c3ccccc31)C1C(=O)N(c3ccccc3)C(=O)C12 (configuration not stated) do in these assays?
Dicer inh: 0.7

How did O=S(=O)(c1ccc(NC(=S)Nc2ccc3c(c2)OCO3)cc1)N1CCCCC1 do in these assays?
Dicer inh: 0.12

What do the screens show for `CCOc1ccc2nc(Nc3nc(O)cc(=O)[nH]3)nc(C)c2c1`?
Dicer inh: 2.78

Results for CN1CNc2c(c(=O)n(C)c(=O)n2C)C1 ?
Dicer inh: -2.45

What do the screens show for `COCc1cc(=O)oc2cc(OC(C)=O)c(Cl)cc12`?
Dicer inh: 0.17

Results for COC(=O)c1c(C)nc(C)c2c(=O)oc3ccccc3c12 ?
Dicer inh: 0.08

Results for Cc1nn(C)c(=O)c(N)c1-c1cc(-c2ccsc2)n[nH]1 ?
Dicer inh: -0.27

How did Cc1onc(-c2c(Cl)cccc2Cl)c1N do in these assays?
Dicer inh: -1.03

What do the screens show for `COc1ccc(OC)c(CN2CCN(S(=O)(=O)c3ccc(Cl)cc3)CC2)c1`?
Dicer inh: 3.07*

How did Cc1ccc(S(=O)(=O)Nc2n[nH]c(-c3ccc(C(C)(C)C)cc3)c2Br)cc1 do in these assays?
Dicer inh: -6.05

Results for CCOCCOC(=O)COc1ccc2c(=O)c(-c3ccc(Cl)cc3)coc2c1 ?
Dicer inh: 3.45*

What do the screens show for `Cc1cccc(Cl)c1NC(=O)Nc1ccc(NC(=O)c2ccccc2O)cc1`?
Dicer inh: 1.28

What do the screens show for `O=C(CCSc1nc(-c2ccc3c(c2)OCO3)cc(C(F)(F)F)n1)N1CCCC1`?
Dicer inh: 0.35

Results for CC(=O)c1sc2nnc(-c3ccccc3)c(-c3ccccc3)c2c1N ?
Dicer inh: 0.33

Results for CCCNC(=O)O/N=C(\N)c1c(-c2c(Cl)cccc2Cl)noc1C ?
Dicer inh: 4.47*

How did Nc1nc(Nc2cccc(F)c2)sc1C(=O)c1ccc(F)cc1 do in these assays?
Dicer inh: 3.22

How did COc1ccc(OC)c(NS(=O)(=O)c2ccc(Br)cc2)c1 do in these assays?
Dicer inh: 6.13

What do the screens show for `O=C(CSc1n[nH]c(=O)n1-c1ccccc1)c1ccc(Cl)cc1`?
Dicer inh: -3.48

What do the screens show for `CC1S/C(=N\C(=O)Nc2ccc(Cl)cc2)NC1=O` (configuration not stated)?
Dicer inh: 0.28

What do the screens show for `CCCn1c(=O)c(C#N)nn(-c2ccccc2)c1=O`?
Dicer inh: -0.03

Results for CCc1ccc(S(=O)(=O)N2CCN(S(=O)(=O)c3ccc(CC)cc3)C(C)C2)cc1 (configuration not stated) ?
Dicer inh: -0.71

How did COc1ccc(NC(=S)N2N=C3c4ccccc4CCC3C2c2ccc(F)cc2)cc1 (configuration not stated) do in these assays?
Dicer inh: 0.71

How did Cc1cccc2nc(CSc3nnnn3-c3ccccc3)cn12 do in these assays?
Dicer inh: 6.51*

How did Cc1cccc(Cl)c1S(=O)(=O)NNC(=O)Cn1nnc(-c2cccc(Cl)c2Cl)n1 do in these assays?
Dicer inh: -0.34

What do the screens show for `CCCCOc1ccc(N2C(=O)C3C4c5ccccc5C(CO)(c5ccccc54)C3C2=O)cc1` (configuration not stated)?
Dicer inh: 3.34*

How did COCCOC(=O)c1c(C)oc2ccc(OCc3cc(C)ccc3C)cc12 do in these assays?
Dicer inh: 2.16

What do the screens show for `CCCCC1(O)CC(c2ccc(OC)cc2)NC(c2ccc(OC)cc2)C1C` (configuration not stated)?
Dicer inh: 3.23*

Results for CCOc1cc(-c2cc(OCC)c3c(C)oc(C)c3c(=O)c2)ccc1O ?
Dicer inh: 3.55*

What do the screens show for `CSc1ccccc1N1C(=O)CSC1=S`?
Dicer inh: 0.19

Results for COc1ccc(-c2cc(-c3ccccc3)nc(NS(=O)(=O)c3ccc(N)cc3)n2)cc1 ?
Dicer inh: -0.09

How did O=C1NCCCCC1NS(=O)(=O)c1cccs1 (configuration not stated) do in these assays?
Dicer inh: -0.93

Results for Fc1cccc(CN2CCN(Cc3ccco3)CC2)c1 ?
Dicer inh: 3.48*

What do the screens show for `O=c1oc2c(Br)cc(NS(=O)(=O)c3ccc(Cl)cc3)cc2s1`?
Dicer inh: 12.8*

How did COc1ccc2nc(SCCO)nc(C)c2c1 do in these assays?
Dicer inh: -0.7

What do the screens show for `COc1ccc(C2CC(=O)C3=C(C2)Nc2ccccc2NC3c2ccccc2OC(C)C)cc1` (configuration not stated)?
Dicer inh: 2.21

Results for COc1ccc(NC(=O)c2c(NC(=O)c3ccco3)sc3c2CCC3)cc1 ?
Dicer inh: 3.26*

Results for COc1cc2cc(C(=O)N3CCN(c4cc(C)nc5ccccc45)CC3)c(=O)oc2cc1OC ?
Dicer inh: 2.68

Results for O=S(=O)(NCCNc1ncnc2scc(-c3ccccc3)c12)c1ccc(Cl)cc1 ?
Dicer inh: -0.95

What do the screens show for `C=CCNCC(=O)Nc1sc2c(c1C(=O)OCC)CCCC2`?
Dicer inh: 0.8

How did O=[N+]([O-])c1c(Sc2ccc(Cl)cc2)ccc2nsnc12 do in these assays?
Dicer inh: -4.53

How did O=C1c2ccccc2-c2cccc(C(=O)N3CCCCC3)c21 do in these assays?
Dicer inh: -1.23

How did COc1cc2nc(-c3ccc(C)cc3)oc(=O)c2cc1OC do in these assays?
Dicer inh: -1.42

Results for CCOCCOC(=O)C1=C(C)NC2=C(C(=O)CC(c3ccccc3)C2)C1c1ccc(F)cc1 (configuration not stated) ?
Dicer inh: 1.63

Results for CCOC(=O)c1c(NC(=O)CC)sc2c1CCC2 ?
Dicer inh: 1.43

Results for Cn1[nH]c(Nc2ccccc2Cl)c(N=Nc2ccc(C(F)(F)F)cc2)c1=O ?
Dicer inh: -2.05

Results for Cn1c(=O)n(C)c2cc(S(=O)(=O)NC3CCCCC3)ccc21 ?
Dicer inh: -0.28

Results for O=C(O)c1ccc(NS(=O)(=O)c2ccc3c4c(cccc24)C(=O)S3)cc1 ?
Dicer inh: 0.67

Results for CCOc1ncnc2c1sc1nc(C)cc(C)c12 ?
Dicer inh: 1.12

How did Nc1ccccc1N1C(=O)c2cccc3cccc(c23)C1=O do in these assays?
Dicer inh: -1.37

What do the screens show for `OC1(C#Cc2ccccc2)c2ccccc2-c2ncccc21` (configuration not stated)?
Dicer inh: -0.69

How did Cc1cc2n(n1)C(c1ccc(N3CCCC3)cc1)Nc1ccccc1-2 (configuration not stated) do in these assays?
Dicer inh: 4.48*

How did NC(=O)CCOC1CCN(Cc2ccccc2)CC1 do in these assays?
Dicer inh: -0.97

How did COC(=O)c1sc(OC)cc1OC(=O)c1ccccc1C do in these assays?
Dicer inh: 0.54

Results for O=C1OC2(O)C3C4C=CC(C4)C3C(=O)N2c2ccccc21 (configuration not stated) ?
Dicer inh: 4.94*

How did O=C(CN1CCOCC1)Nc1ccccc1Sc1nccc(C(F)(F)F)n1 do in these assays?
Dicer inh: -1.39

What do the screens show for `CC(=O)[C@@]1(O)CCC2C3CC[C@@]4(C)CC(=O)CCC4(C)C3C(=O)CC21C` (some centres not stated)?
Dicer inh: -0.11
